Laboratory results published in PMC5913336, “True equilibrium measurement of transcription factor-DNA binding affinities using automated polarization microscopy”.
pKd: −log10 of the molar value.

Target: Ttk-PF (Drosophila melanogaster, UniProt P17789 499-564)
Assay: FP; 33 mM phosphate pH 7.0, 90 mM NaCl, 0.01% Tween 20, 0.1 mM DTT, 0.5% agarose; room temperature
Settings: dsDNA, one strand shown

Sequence	binding signal	pKd
TCGCCAGGATGAC	3.28 Kd / Kd of best base at the position	
ACGCCAGGATAAC	2.88 Kd / Kd of best base at the position	
TCGCCAGTATAAC	> 208 Kd / Kd of best base at the position	
TCGCCAGGATTAC	1.69 Kd / Kd of best base at the position	
TCGCCAGGATAAC		~7.32
TCGCCAGGATCAC	7.79 Kd / Kd of best base at the position	
TCGCCAGAATAAC	> 208 Kd / Kd of best base at the position	
TCGCCAGGAAAAC	13.5 Kd / Kd of best base at the position	
TCGCCATGATAAC	> 208 Kd / Kd of best base at the position	
TCGCCAGGACAAC	12.9 Kd / Kd of best base at the position	
TCGACAGGATAAC	26.7 Kd / Kd of best base at the position	
TCGCCAGCATAAC	5.81 Kd / Kd of best base at the position	
TCGTCAGGATAAC	> 208 Kd / Kd of best base at the position	
GCGCCAGGATAAC	2.76 Kd / Kd of best base at the position	
TCTCCAGGATAAC	3.54 Kd / Kd of best base at the position	
TCGCCAAGATAAC	124 Kd / Kd of best base at the position	
TCGCCACGATAAC	> 208 Kd / Kd of best base at the position	
TCCCCAGGATAAC	2.9 Kd / Kd of best base at the position	
TCGCCGGGATAAC	> 208 Kd / Kd of best base at the position	
TCGCCAGGTTAAC	12.8 Kd / Kd of best base at the position	

Sequence	binding signal	pKd
CCGCCAGGATAAC	3.01 Kd / Kd of best base at the position	
TCGCCAGGATATC	1.65 Kd / Kd of best base at the position	
TCGCCAGGATAAA	1.28 Kd / Kd of best base at the position	
TCGCCAGGATAGC	1 Kd / Kd of best base at the position	
TCGCCAGGAGAAC	8.25 Kd / Kd of best base at the position	
TCGCCAGGGTAAC	8.56 Kd / Kd of best base at the position	
TCGCCAGGCTAAC	5.16 Kd / Kd of best base at the position	
TTGCCAGGATAAC	1.71 Kd / Kd of best base at the position	
TCGCCAGGATAAG	1.76 Kd / Kd of best base at the position	
TCGCGAGGATAAC	67.2 Kd / Kd of best base at the position	
TCGCAAGGATAAC	> 208 Kd / Kd of best base at the position	
TCGCCTGGATAAC	> 208 Kd / Kd of best base at the position	
TCACCAGGATAAC	5.13 Kd / Kd of best base at the position	
TCGCTAGGATAAC	> 208 Kd / Kd of best base at the position	
TAGCCAGGATAAC	1.69 Kd / Kd of best base at the position	
TCGCCAGGATACC	3.82 Kd / Kd of best base at the position	
TCGCCAGGATAAT	1.84 Kd / Kd of best base at the position	
TCGGCAGGATAAC	1.42 Kd / Kd of best base at the position	
TGGCCAGGATAAC	2.43 Kd / Kd of best base at the position	
